# The supplement of paper PMC12645437, “Orthogonal IMiD-Degron Pairs Induce Selective Protein Degradation in Cells” (ACS Chemical Biology, 2025)
# Over roughly 8,300 sequences, “log2 fold change of degron read counts, EGFP-low vs EGFP+ sorted cells (limma voom), compound-induced degradation” has its median near -1.1; the highest 2% begin near 3.2. The full list was thinned out, with the highest values kept by preference.
# T1: CRBN, Q96SW2
# T1 chain: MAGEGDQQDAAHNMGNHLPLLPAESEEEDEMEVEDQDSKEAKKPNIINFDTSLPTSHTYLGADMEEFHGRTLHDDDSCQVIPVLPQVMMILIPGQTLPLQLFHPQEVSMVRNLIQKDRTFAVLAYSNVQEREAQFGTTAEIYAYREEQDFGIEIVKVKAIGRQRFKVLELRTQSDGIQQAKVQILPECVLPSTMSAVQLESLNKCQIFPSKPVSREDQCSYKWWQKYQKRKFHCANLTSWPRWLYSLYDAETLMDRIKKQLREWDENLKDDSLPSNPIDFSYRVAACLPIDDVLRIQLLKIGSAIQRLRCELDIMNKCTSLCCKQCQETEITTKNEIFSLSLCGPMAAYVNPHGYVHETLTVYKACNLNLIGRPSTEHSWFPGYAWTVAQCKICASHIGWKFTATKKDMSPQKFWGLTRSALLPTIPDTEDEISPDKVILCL
# Biological target: T1, CRBN, Q96SW2
# Test: log2 fold change of degron read counts, EGFP-low vs EGFP+ sorted cells (limma voom), compound-induced degradation; higher = more compound-induced degradation of the degron-EGFP fusion; degrons are variants of IKZF1/3 zinc finger 2; compound dose not given here
# Conditions: Jurkat, 18 h
# [1] = compound: compound 19 (5-tert-butyl-thalidomide)
# [2] = compound: compound 22 (5-morpholino-thalidomide)
# [3] = compound: compound 33 (diphenyl IMiD analogue)
# 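Also: pooled lentiviral library of zinc finger degron-EGFP fusions in mCherry-positive Jurkat cells, FACS-sorted after compound exposure, with degron abundance counted by next-generation sequencing.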
Sequence,log2 fold change of degron read counts [1],log2 fold change of degron read counts [2],log2 fold change of degron read counts [3],log2 fold change of degron read counts (compound: thalidomide)
"FKCEICGRAFTQKGNLLRHIKL [46F_47K_49E_50I_52G_53R_54A_55F_67L_, Q9UKT9]",-2.33,-3.03,-3.25,-2.08
"FTCDVCGADFTQKGNLLRHIKL [46F_47T_49D_50V_52G_53A_54D_55F_67L_, Q9UKT9]",-2.29,-1.84,-2.04,-2.29
"FMCEVCGAFFTQKGNLLRHIKL [46F_47M_49E_50V_52G_53A_54F_55F_67L_, Q9UKT9]",-2.24,-2.24,0.504,-1.37
"FCCNQCGRAFTQKGNLLRHIKL [46F_47C_49N_50Q_52G_53R_54A_55F_67L_, Q9UKT9]",-2.96,-3.3,-2.71,-2.65
"FGCDVCGAEFTQKGNLLRHIKL [46F_47G_49D_50V_52G_53A_54E_55F_67L_, Q9UKT9]",-1.81,-1.82,-1.14,-1.84
"FCCPICGRMFTQKGNLLRHIKL [46F_47C_49P_50I_52G_53R_54M_55F_67L_, Q9UKT9]",-0.211,-0.371,0.994,0.267
"FQCNQCGHEFTQKGNLLRHIKL [46F_47Q_49N_50Q_52G_53H_54E_55F_67L_, Q9UKT9]",-3.09,-3.12,-3.48,-3.28
"LCCNQCGFWCTQKGNLLRHIKL [46L_47C_49N_50Q_52G_53F_54W_55C_67L_, Q9UKT9]",-0.952,-1.34,-1.18,-1.07
"FQCDVCGAAFTQKGNLLRHIKL [46F_47Q_49D_50V_52G_53A_54A_55F_67L_, Q9UKT9]",0.909,1.9,0.606,2.84
"FMCEQCGATFTQKGNLLRHIKL [46F_47M_49E_50Q_52G_53A_54T_55F_67L_, Q9UKT9]",-2.84,-2.15,0.0969,-1.3
"FLCPICGHCFTQKGNLLRHIKL [46F_47L_49P_50I_52G_53H_54C_55F_67L_, Q9UKT9]",-2.45,-2.17,-1.87,-1.49
"FECPICGRGFTQKGNLLRHIKL [46F_47E_49P_50I_52G_53R_54G_55F_67L_, Q9UKT9]",-1.82,-2.41,-0.354,0.562
"FYCEICGAAFTQKGNLLRHIKL [46F_47Y_49E_50I_52G_53A_54A_55F_67L_, Q9UKT9]",3.59,3.59,2.92,1.64
"FVCEICGAAFTQKGNLLRHIKL [46F_47V_49E_50I_52G_53A_54A_55F_67L_, Q9UKT9]",1.93,2.89,2.35,3.15
"FICEICGAAFTQKGNLLRHIKL [46F_47I_49E_50I_52G_53A_54A_55F_67L_, Q9UKT9]",0.759,2.95,2.44,3.09
"FQCEICGAAFTQKGNLLRHIKL [46F_47Q_49E_50I_52G_53A_54A_55F_67L_, Q9UKT9]",2.89,2.79,2.34,3.64
"FECPICGHSFTQKGNLLRHIKL [46F_47E_49P_50I_52G_53H_54S_55F_67L_, Q9UKT9]",-2.78,-2.96,-1.75,-1.65
"FYCEQCGATFTQKGNLLRHIKL [46F_47Y_49E_50Q_52G_53A_54T_55F_67L_, Q9UKT9]",0.368,2.41,0.941,-1.4
